# Assay outcomes (PubChem)
# GPR151 ag = activates the human receptor GPR151 | AID 1508602 | actives 1% (n = 650,000) | Q8TDV0 | PathHunter beta-arrestin GPR151 cells, luminescence | activation, % at 11.2 µM; in the data active = activation above about 4.9%;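 note: 0% = median of compound wells and 100% = cells with positive control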
# FBW7 act = activators of human E3 ligase FBW7 | AlphaScreen FBW7–phospho-cyclin E peptide binding, activator screen | normalized activity (activation), % at 26.1 µM | actives 0.13% (n = 650,000) | AID 1259310 | Q969H0; in the data active = normalized activity above about 1.9%;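 note: purified mutant Fbw7 with reduced substrate affinity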
# MITF primary = blocks human microphthalmia-associated transcription factor | O75030 | AlphaScreen MITF homodimerization, bead proximity signal | inhibition, % at 2.6 µM | actives 0.91% (n = 650,000) | AID 1259374; in the data active = inhibition above about 50%;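 note: 0% = vehicle wells with protein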
# TEAD-YAP inh = TEAD-YAP interaction inhibition | HEK-TIYL cells, TEAD-Gal4/YAP UAS-luciferase luminescence | inhibition, % at 9.12 µM | actives 1.4% (n = 640,000) | AID 1259422; in the data active = inhibition above about 32%;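 note: 0% = median of test compound wells and 100% = reference inhibitor wells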
# GPR151 confirm = confirmation of human GPR151 activators; activation, % at 11.2 µM; GPR151 PathHunter beta-arrestin cells, luminescence, 90 min; % of EA-reagent control over plate median; shares compounds with GPR151 ag; AID 1508609; 6,700 tested, under 10 active;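 active = mean percent activation across replicates above the confirmation screen cutoff of 4.91%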
# GPR119 ag = counter-screen for GPR151 activators: effect on human GPR119; shares compounds with GPR151 ag; activation, % at 11.2 µM; actives 0.3% (n = 6,700); GPR119 PathHunter beta-arrestin cells, luminescence, 90 min; 0 = compound-well median, 100 = enzyme-acceptor control;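 active = mean percent activation in the counterscreen above 29.09%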;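 note: counterscreen on off-target GPR119 to flag nonselective hits from the GPR151 activator screen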
# Target sequence (Q8TDV5 whole entry, looked up): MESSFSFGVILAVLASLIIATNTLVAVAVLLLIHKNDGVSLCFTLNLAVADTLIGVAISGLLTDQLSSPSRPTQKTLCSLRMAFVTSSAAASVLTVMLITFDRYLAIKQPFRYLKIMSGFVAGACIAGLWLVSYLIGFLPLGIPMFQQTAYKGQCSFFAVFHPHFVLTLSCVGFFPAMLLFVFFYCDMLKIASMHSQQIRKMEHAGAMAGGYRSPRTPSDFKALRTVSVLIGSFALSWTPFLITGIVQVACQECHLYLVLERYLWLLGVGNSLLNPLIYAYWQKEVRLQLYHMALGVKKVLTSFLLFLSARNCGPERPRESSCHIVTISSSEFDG
# * hit, by the source's call; . = no result shown; ! = not active in a repeat. The list is not random: actives were taken first. Their share in the collection is about 3.4%.
SMILES,GPR151 ag,FBW7 act,MITF primary,TEAD-YAP inh,GPR151 confirm,GPR119 ag
COc1ccc(Cc2nnc(SCC(=O)Nc3ccc(C)c([N+](=O)[O-])c3)o2)cc1,7.4*,-0.1,9.9,8.5,-0.1,-8.5
COc1ccccc1C1CC(=O)NC1=O (stereo not given),-1.1,0.1,5.3,13.8,.,.
Fc1cccc(Nc2nc(-c3ccccc3F)nc3ccccc23)c1,2.1,0.0,12.5,26.0,.,.
COc1ccc(NC(=O)c2ccc(Br)s2)cc1OC,8.8*,0.0,0.2,-29.4,0.2,8.8
CCN=C1SC(CC(=O)Nc2sc(C)c(C)c2C(=O)OC)C(=O)N1CC (stereo not given),6.0*!,-0.2,-9.6,2.9,2.2,7.0
C=CCOc1ccc(/C=N/NC(=O)CSc2nc(C)cc(C)n2)cc1,2.7,0.0,14.4,10.9,.,.
CCOC(=O)C(=O)Nc1ncc(Cl)s1,5.4*,-0.2,4.2,10.6,0.5,5.7
Cc1cc(C)c(NC(=O)/C(C#N)=C\c2ccco2)c(C)c1,6.3*,0.1,-15.8,4.8,-0.7,-0.8
CNC(=O)CCC(=O)N1CCOc2ccc(Cl)cc21,7.2*,0.6,3.6,2.4,0.7,-4.5
Cc1ccc(NC(=O)CC(C)(C)C)cc1Cl,5.2*,0.1,-2.2,-5.8,-0.3,5.1
COc1cc(/C=N/NC(=O)Cn2nnc(-c3ccccc3)n2)cc2sc(=O)oc12,8.0*,0.0,5.1,9.0,-0.1,4.4
O=C(NCc1ccccn1)c1cc2c(ccc3ccccc32)oc1=O,12.0*,-0.2,9.0,-11.2,-0.5,0.6
COc1ccccc1NC1CC(=O)N(c2ccc(Br)cc2)C1=O (stereo not given),0.3,0.0,-4.7,6.4,.,.
O=C(c1ccccc1[N+](=O)[O-])N(Cc1cccnc1)c1nc2ccc(F)cc2s1,-1.5,-0.4,-7.1,-4.2,.,.
COc1cc(C(=O)N/N=C/c2c(O)cc(OC)c([N+](=O)[O-])c2OC)cc(OC)c1OC,0.8,0.3,-12.8,-8.5,.,.
O=C(NCCCN1CCN(c2ccccc2)CC1)c1ccccc1,3.4,0.0,5.7,-2.7,.,.
Cc1cccc(-n2c(O)c(C=Nc3ccccc3I)c(=O)[nH]c2=O)c1,-1.0,0.8,4.9,15.1,.,.
O=C(Nc1ccccc1O)c1ccc2c(c1)C(=O)N(c1cccc([N+](=O)[O-])c1)C2=O,1.2,0.0,0.1,-4.7,.,.
COc1ccc(N2CCN(C(=O)CN(c3cccc(C)c3C)S(C)(=O)=O)CC2)cc1,0.4,-0.2,7.1,7.3,.,.
CC(C)c1nc2cccnc2n1C1CCN(C(=O)c2n[nH]c3c2CCC3)CC1,10.5*,0.0,17.2,-12.9,0.8,10.4
CCC(SC1=Nc2ccccc2C2=NC(C)C(=O)N12)C(=O)Nc1ccccc1OC (stereo not given),-0.9,-0.1,-8.4,5.6,.,.
CC(=O)c1cccc(NC(=O)Cn2nc(C(F)(F)F)c(Cl)c2C)c1,1.3,0.3,17.7,2.2,.,.
c1ccc(OCCCn2c(-c3ccco3)nc3ccccc32)cc1,2.3,0.1,1.1,-12.8,.,.
Cc1ccc2[nH]c3c(c2c1)CCCC3NC(=O)CCl (stereo not given),7.3*,0.0,0.0,87.8*,1.0,-0.8
O=C(c1cscn1)N1C2CCC1CC(c1ccc(F)cc1)C2 (stereo not given),0.0,0.0,7.7,5.3,.,.
SMILES,GPR151 ag,FBW7 act,MITF primary,TEAD-YAP inh,GPR151 confirm,GPR119 ag
CC(=O)c1ccc(N2CCN(Cc3ccoc3)CC2)cc1,5.9*,-0.2,20.3,-16.8,-0.8,-6.7
O=C(O)c1ccc2c(=O)[nH]c(CSc3nnc(Nc4ccccc4)s3)nc2c1,8.4*,0.1,22.9,8.0,0.8,5.5
C=Cc1ccc(Cn2c(C(=O)OC)c(NC(C)=O)c3c(C)c(C)sc32)cc1,5.4*,-0.1,-1.7,-2.0,-0.5,-14.9
Cc1c(NC(=O)COC(=O)Cn2nnc(-c3ccccc3)n2)c(=O)n(-c2ccccc2)n1C,3.0,-0.1,5.2,4.7,.,.
Cn1cccc1-c1nc2ccc(N)cc2[nH]1,6.3*,-0.1,13.4,-20.5,-1.1,-16.4
Cc1ccc(C(=O)NCN2CCN(c3ccccc3)CC2)cc1,6.0*,0.0,6.6,8.8,-0.4,-6.7
COc1cccc(/C=C/C(=O)Nc2ccc3nc(N4CCCCC4)cc(C)c3c2)c1OC,5.4*,0.0,0.2,-16.8,0.6,10.4
O=C(c1cc2cc(Br)ccc2o1)N1CCc2c([nH]c3ccccc23)C1c1ccc([N+](=O)[O-])cc1 (stereo not given),1.0,-0.2,6.6,-4.0,.,.
CCOc1cc(/C=N/NC(=O)c2nnn(-c3nonc3N)c2CC)ccc1O,6.9*,0.4,10.6,14.2,-0.5,-1.4
Cc1cc(NC2CC2)nc(Nc2ccc(-n3ccnc3)cc2)n1,5.3*,0.1,-9.2,-11.5,-1.2,-11.1
Cc1cccc(-c2nc(NCc3ccco3)c3ccccc3n2)c1,1.0,-0.1,7.0,0.8,.,.
CCN(CC)C(=O)CN1C(=O)/C(=C/c2ccc(Cl)cc2)SC1=S,0.6,-0.1,13.5,4.1,.,.
CCOC(=O)c1c(NC(=O)CNCC(O)CO)sc(C)c1C (stereo not given),5.3*,-0.3,-10.6,-15.5,0.9,4.9
CCC(Oc1ccccc1)C(=O)N1CCCC1 (stereo not given),-1.5,-0.2,-11.6,-1.9,.,.
COc1cccc(NC(=O)CSc2nc3ccccc3c(=O)n2CCc2ccc(OC)c(OC)c2)c1,5.0*,-0.1,4.4,-0.7,-1.1,-13.7
CC1=C(C(=O)Nc2cccc(C)c2C)C(c2cccc(Cl)c2)NC(=O)N1 (stereo not given),0.5,0.5,4.8,6.8,.,.
Cc1ccc2ccc(C(Nc3ccccn3)c3ccc([N+](=O)[O-])cc3)c(O)c2n1 (stereo not given),-1.1,-0.7,12.6,28.5,.,.
Nc1c(C(=O)Nc2ccc(Cl)cc2)sc2nc(-c3cccs3)cc(C(F)(F)F)c12,-0.8,0.0,17.6,0.4,.,.
O=C(CSc1ncn[nH]1)c1ccc(O)cc1O,-3.9,-0.1,-8.6,-0.9,.,.
C#CCN1C(=O)C(C)Sc2ccccc21 (stereo not given),-1.5,0.7,-2.8,1.4,.,.
CCCCCOc1ccc(C(=O)Nc2c(C(N)=O)oc3ccccc23)cc1,4.9*,0.0,6.2,1.3,1.6,0.4
COc1ccc(OC)c(NC(=O)c2ccc(C)c(Br)c2)c1,7.9*,0.3,2.2,-21.4,-0.4,-10.0
Cc1cc(N2CCC(C)CC2)nc2ccc(N)cc12,7.4*,-0.2,1.4,-34.7,-1.1,-2.3
Cc1cccc(NC(=O)c2nnn(-c3cccc(C)c3)c2N)c1,-2.4,-0.1,11.0,-58.6,.,.
COc1ccc(-n2c(C)nc3cc(C(=O)NCCc4ccc(OC)c(OC)c4)ccc32)cc1,-0.5,0.1,-26.2,-19.6,.,.
O=C(NCCCN1CCOCC1)c1cc(S(=O)(=O)N2CCOCC2)ccc1Sc1ccc(Br)cc1,5.6*,-0.2,-5.2,-8.3,-1.1,5.3
